The full data set covers some 7,900 targets. This sample favours those with a hit. About 0.6% of all pairs of compound and target were hits. A number with no mark means an inactive call.
Assays:
Assay in all cases: log2 fold change, soluble protein after heating vs DMSO (PISA); higher = thermal stabilisation; K562 cells, 10 uM, 30 min; active = over 0.2 and 3.5 SD of the protein, either way, in both replicates (recomputed)
bafetinib = compound: Cc1ccc(NC(=O)c2ccc(CN3CC[C@H](N(C)C)C3)c(C(F)(F)F)c2)cc1Nc1nccc(-c2cncnc2)n1 [bafetinib]
Method in brief: (§1)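 Soluble protein was quantified by TMTpro 16plex LC-MS/MS after channel sums were equalised. It was obtained as the supernatant after 21,000xg for 90 min from pooled aliquots of K562 cells (2×10^6 cells/mL, 10 μM compound, 30 min) heated for 3 min across 48°C-58°C and extracted in PBS with 0.5% NP-40 at 4°C. Thermal stability values are relative to control samples and come from duplicates. They are given as log2 fold changes.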

[1] = compound: Cc1cccc(CC(=O)N2CCc3c2ccc(-c2cn(C)c4ncnc(N)c24)c3F)n1
Method in brief: as §1

nilotinib = compound: Cc1cn(-c2cc(NC(=O)c3ccc(C)c(Nc4nccc(-c5cccnc5)n4)c3)cc(C(F)(F)F)c2)cn1 [nilotinib]
Method in brief: as §1

[2] = compound: Cc1nc(Nc2n[nH]c3c2CN(C(=O)N[C@H](CN(C)C)c2ccccc2)C3(C)C)c2sccc2n1
Method in brief: as §1

dasatinib = compound: Cc1nc(Nc2ncc(C(=O)Nc3c(C)cccc3Cl)s2)cc(N2CCN(CCO)CC2)n1 [dasatinib]
Method in brief: as §1

[3] = compound: Cc1ncc(-c2ccnc(Nc3ccc(S(C)(=O)=O)cc3)n2)n1C(C)C
Method in brief: as §1

[4] = compound: Cn1cc(-c2ccc3c(c2)CCN3C(=O)Cc2cccc(C(F)(F)F)c2)c2c(N)ncnc21
Method in brief: as §1

[5] = compound: Cn1cc(-c2ccc3nnc(C(F)(F)c4ccc5ncccc5c4)n3n2)cn1
Method in brief: as §1

tipifarnib = compound: Cn1cncc1[C@@](N)(c1ccc(Cl)cc1)c1ccc2c(c1)c(-c1cccc(Cl)c1)cc(=O)n2C [tipifarnib]
Method in brief: as §1

mubritinib = compound: FC(F)(F)c1ccc(/C=C/c2nc(COc3ccc(CCCCn4ccnn4)cc3)co2)cc1 [mubritinib]
Method in brief: as §1

[6] = compound: NC(=O)Nc1cc(-c2cccc(F)c2)sc1C(=O)N[C@H]1CCCNC1
Method in brief: as §1

[7] = compound: NC(=O)c1cnc(N[C@@H]2CCCC[C@@H]2N)nc1Nc1cccc(-n2nccn2)c1
Method in brief: as §1

[8] = compound: NC1(c2ccc(-c3nc4ccn5c(=O)[nH]nc5c4cc3-c3ccccc3)cc2)CCC1
Method in brief: as §1

[9] = compound: NCC(=O)Nc1ccc(-n2nc(C(F)(F)F)cc2-c2ccc3c(ccc4ccccc43)c2)cc1
Method in brief: as §1

entinostat = compound: Nc1ccccc1NC(=O)c1ccc(CNC(=O)OCc2cccnc2)cc1 [entinostat]
Method in brief: as §1

vorinostat = compound: O=C(CCCCCCC(=O)Nc1ccccc1)NO [vorinostat]
Method in brief: as §1

citarinostat = compound: O=C(CCCCCCNC(=O)c1cnc(N(c2ccccc2)c2ccccc2Cl)nc1)NO [citarinostat]
Method in brief: as §1

silmitasertib = compound: O=C(O)c1ccc2c(c1)nc(Nc1cccc(Cl)c1)c1ccncc12 [silmitasertib]
Method in brief: as §1

[10] = compound: O=C1NC(=O)C(c2cnc3ccccn23)=C1c1cn2c3c(cc(F)cc13)CN(C(=O)N1CCCCC1)CC2
Method in brief: as §1

[11] = compound: c1cc(OCCN2CCCCC2)cc(-c2n[nH]c3ccc(-c4nnc[nH]4)cc23)c1
Method in brief: as §1

Sequence of UniProt Q9NRY5 (Q9NRY5 whole entry, looked up): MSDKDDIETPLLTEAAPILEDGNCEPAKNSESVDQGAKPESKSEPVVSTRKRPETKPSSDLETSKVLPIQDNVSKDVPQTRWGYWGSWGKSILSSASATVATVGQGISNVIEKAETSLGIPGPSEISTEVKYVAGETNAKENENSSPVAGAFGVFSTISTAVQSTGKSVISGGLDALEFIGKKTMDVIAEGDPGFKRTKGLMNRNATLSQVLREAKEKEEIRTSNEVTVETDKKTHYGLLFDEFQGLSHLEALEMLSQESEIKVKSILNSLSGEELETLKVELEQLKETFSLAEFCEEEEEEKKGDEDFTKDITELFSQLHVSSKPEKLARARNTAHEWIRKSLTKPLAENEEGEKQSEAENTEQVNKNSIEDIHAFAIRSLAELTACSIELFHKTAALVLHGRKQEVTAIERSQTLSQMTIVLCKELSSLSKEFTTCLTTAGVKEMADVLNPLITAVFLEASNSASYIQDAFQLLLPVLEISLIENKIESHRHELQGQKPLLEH
Sequence of UniProt Q9NXF7 (Q9NXF7 whole entry, looked up): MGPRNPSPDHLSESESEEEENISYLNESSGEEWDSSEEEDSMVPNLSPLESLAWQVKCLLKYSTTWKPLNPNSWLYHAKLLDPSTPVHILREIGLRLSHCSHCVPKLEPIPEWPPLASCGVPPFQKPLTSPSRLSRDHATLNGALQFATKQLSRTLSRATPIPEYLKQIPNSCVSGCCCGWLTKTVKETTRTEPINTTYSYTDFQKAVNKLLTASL
Sequence of UniProt P10619 (P10619 whole entry, looked up): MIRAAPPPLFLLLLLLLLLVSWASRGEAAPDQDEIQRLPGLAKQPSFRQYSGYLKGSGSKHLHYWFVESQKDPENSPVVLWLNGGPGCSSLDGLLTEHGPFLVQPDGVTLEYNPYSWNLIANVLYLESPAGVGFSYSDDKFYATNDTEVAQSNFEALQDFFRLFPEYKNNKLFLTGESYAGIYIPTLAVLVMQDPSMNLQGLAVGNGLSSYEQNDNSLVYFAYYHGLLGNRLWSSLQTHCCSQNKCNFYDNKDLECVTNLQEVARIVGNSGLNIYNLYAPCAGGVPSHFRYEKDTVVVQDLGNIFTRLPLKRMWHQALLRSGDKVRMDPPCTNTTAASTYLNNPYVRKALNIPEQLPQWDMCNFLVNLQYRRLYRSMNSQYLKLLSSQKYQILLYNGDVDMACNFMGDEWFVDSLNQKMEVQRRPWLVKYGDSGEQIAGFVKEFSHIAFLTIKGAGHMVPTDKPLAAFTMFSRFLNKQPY
Sequence of UniProt Q7Z2Z2 (Q7Z2Z2 whole entry, looked up): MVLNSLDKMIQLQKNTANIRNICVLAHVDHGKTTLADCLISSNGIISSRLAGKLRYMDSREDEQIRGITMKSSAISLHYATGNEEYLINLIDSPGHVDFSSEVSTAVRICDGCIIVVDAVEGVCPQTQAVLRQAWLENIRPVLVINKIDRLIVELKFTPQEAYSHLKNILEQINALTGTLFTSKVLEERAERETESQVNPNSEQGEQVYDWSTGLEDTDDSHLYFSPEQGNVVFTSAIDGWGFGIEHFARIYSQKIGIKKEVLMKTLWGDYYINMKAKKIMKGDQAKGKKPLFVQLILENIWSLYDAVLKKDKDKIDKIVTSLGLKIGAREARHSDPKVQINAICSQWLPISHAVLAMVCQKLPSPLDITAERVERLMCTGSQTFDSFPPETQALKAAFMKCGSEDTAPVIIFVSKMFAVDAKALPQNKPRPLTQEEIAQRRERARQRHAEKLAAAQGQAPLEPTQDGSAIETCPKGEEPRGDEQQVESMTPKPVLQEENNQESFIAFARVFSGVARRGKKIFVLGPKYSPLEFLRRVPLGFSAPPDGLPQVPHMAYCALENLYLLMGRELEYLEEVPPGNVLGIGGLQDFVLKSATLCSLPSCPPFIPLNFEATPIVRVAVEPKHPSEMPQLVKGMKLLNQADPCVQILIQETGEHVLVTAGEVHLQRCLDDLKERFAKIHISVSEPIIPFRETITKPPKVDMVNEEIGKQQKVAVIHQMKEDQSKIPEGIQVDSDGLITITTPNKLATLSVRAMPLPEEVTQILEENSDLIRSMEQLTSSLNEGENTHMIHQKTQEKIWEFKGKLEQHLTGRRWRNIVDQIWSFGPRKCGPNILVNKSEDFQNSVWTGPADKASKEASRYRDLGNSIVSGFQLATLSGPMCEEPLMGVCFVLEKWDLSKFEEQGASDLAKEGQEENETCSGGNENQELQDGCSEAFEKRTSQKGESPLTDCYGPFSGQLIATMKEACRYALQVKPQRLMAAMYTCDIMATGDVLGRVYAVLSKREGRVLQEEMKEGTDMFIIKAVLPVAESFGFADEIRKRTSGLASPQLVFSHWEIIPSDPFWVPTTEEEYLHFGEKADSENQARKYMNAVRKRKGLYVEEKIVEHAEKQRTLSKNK
Sequence of UniProt Q14689 (Q14689 whole entry, looked up): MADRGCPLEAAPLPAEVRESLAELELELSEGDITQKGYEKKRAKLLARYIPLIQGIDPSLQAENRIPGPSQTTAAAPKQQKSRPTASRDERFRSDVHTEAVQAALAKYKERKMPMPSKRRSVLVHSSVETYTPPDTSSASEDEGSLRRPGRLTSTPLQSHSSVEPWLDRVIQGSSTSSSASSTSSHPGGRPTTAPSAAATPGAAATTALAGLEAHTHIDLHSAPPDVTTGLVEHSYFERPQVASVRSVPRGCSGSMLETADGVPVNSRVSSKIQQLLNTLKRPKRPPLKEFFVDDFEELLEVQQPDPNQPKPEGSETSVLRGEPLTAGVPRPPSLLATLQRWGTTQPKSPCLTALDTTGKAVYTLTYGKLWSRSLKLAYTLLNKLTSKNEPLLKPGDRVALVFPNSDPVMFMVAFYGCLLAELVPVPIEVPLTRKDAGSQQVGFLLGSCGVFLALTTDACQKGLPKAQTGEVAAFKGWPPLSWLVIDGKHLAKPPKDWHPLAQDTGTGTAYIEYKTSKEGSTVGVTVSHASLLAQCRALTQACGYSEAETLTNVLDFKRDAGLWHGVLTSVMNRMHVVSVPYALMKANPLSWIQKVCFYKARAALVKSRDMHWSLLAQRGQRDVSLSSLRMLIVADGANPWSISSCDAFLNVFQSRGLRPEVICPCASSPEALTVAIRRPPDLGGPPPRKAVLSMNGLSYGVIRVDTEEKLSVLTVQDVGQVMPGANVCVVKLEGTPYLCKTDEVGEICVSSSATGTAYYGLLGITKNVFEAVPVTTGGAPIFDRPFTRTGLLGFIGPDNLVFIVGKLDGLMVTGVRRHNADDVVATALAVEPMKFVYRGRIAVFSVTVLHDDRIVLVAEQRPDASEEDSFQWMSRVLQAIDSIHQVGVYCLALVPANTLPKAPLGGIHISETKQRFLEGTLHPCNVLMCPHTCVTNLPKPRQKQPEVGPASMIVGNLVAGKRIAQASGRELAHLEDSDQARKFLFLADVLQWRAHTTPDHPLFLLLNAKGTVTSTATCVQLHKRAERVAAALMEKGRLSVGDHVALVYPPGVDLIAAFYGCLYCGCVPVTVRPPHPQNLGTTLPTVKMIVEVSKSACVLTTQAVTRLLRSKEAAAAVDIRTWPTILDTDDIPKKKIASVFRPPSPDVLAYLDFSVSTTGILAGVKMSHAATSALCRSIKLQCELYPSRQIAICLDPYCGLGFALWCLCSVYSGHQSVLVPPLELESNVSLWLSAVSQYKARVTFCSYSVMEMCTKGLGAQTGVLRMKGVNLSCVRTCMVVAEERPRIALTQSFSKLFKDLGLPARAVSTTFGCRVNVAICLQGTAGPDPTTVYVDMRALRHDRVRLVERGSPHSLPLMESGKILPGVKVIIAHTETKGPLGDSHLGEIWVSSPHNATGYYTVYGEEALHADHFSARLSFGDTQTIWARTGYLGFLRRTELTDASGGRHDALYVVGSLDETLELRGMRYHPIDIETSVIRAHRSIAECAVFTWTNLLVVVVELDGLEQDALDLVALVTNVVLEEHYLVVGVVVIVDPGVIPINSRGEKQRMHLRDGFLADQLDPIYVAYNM
Sequence of UniProt O00148 (O00148 whole entry, looked up): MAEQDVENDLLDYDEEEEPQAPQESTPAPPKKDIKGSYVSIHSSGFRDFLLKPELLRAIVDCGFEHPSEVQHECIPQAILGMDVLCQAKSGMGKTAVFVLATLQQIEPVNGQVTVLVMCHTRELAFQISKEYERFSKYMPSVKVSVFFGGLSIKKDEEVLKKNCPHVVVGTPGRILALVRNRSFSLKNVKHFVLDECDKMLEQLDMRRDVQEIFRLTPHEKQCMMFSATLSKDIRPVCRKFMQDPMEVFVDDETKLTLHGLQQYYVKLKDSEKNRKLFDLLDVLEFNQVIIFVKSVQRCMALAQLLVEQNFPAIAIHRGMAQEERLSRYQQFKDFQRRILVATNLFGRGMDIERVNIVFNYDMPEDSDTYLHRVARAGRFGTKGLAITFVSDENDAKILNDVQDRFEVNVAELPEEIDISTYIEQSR
Sequence of UniProt Q9UK59 (Q9UK59 whole entry, looked up): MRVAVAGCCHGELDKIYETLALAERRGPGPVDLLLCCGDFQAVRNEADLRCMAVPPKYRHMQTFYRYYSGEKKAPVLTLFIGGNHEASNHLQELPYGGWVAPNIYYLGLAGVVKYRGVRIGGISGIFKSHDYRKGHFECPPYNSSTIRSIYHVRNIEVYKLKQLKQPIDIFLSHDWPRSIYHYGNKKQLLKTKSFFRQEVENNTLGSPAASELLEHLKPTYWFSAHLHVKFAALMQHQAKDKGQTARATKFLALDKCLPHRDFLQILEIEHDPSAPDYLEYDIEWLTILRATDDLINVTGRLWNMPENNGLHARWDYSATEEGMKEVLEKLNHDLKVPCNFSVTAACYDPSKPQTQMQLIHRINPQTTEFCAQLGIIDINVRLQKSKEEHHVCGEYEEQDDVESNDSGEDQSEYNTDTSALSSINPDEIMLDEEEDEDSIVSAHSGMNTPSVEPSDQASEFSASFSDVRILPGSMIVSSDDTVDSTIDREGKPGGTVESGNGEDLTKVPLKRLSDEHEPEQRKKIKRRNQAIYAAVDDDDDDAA

Target | log2 fold change (bafetinib) | log2 fold change [1] | log2 fold change (nilotinib) | log2 fold change [2] | log2 fold change (dasatinib) | log2 fold change [3] | log2 fold change [4] | log2 fold change [5] | log2 fold change (tipifarnib) | log2 fold change (mubritinib) | log2 fold change [6] | log2 fold change [7] | log2 fold change [8] | log2 fold change [9] | log2 fold change (entinostat) | log2 fold change (vorinostat) | log2 fold change (citarinostat) | log2 fold change (silmitasertib) | log2 fold change [10] | log2 fold change [11]
CUX1 isoform 3 (UniProt P39880) | -0.054 | -0.032 | -0.008 | -0.06 | -0.016 | 0.044 | 0.023 | 0.08 | 0.046 | 0.037 | -0.016 | -0.006 | -0.034 | -0.076 | -0.028 | 0.034 | 0.019 | 0.046 | -0.022 | -0.004
DDX39A (UniProt O00148) | 0.001 | 0.014 | -0.017 | -0.278 (active) | -0.134 | -0.218 | -0.018 | -0.007 | 0.079 | -0.182 | -0.067 | -0.04 | 0.057 | -0.042 | -0.003 | 0.048 | -0.006 | -0.011 | -0.107 | -0.233
ELOVL1 (UniProt Q9BW60) | -0.245 | 0.12 | -0.126 | 0.024 | -0.041 | -0.011 | 0.139 | -0.097 | -0.093 | 0.011 | 0.017 | -0.191 | -0.087 | -0.055 | 0.05 | 0.321 | -0.006 | -0.046 | 0.002 | 0.035
EXOC2 (UniProt Q96KP1) | 0.021 | -0.089 | -0.002 | -0.135 | -0.301 | 0.028 | -0.011 | -0.081 | -0.066 | 0.035 | 0.039 | -0.084 | -0.218 | -0.024 | 0.052 | -0.013 | 0.105 | 0.035 | 0.028 | -0.102
DHPS (UniProt P49366) | 0.026 | -0.057 | 0.035 | 0.001 | 0.014 | 0.004 | 0.008 | -0.005 | -0.047 | 0.061 | 0.01 | 0.051 | 0.014 | 0.053 | -0.045 | 0.04 | 0.022 | -0.013 | 0.08 | -0.026
DCAF16 (UniProt Q9NXF7) | -0.051 | -0.056 | -0.005 | -0.004 | -0.179 | 0.005 | -0.031 | 0.091 | -0.155 | -0.085 | -0.122 | -0.109 | -0.09 | -0.036 | 0.02 | 0.004 | 0.07 | 0.082 | -0.09 | -0.041
DCTN1 isoform 4 (UniProt Q14203) | 0.057 | 0.037 | -0.052 | -0.052 | -0.256 | -0.018 | 0.003 | -0.015 | -0.054 | 0.038 | 0.002 | -0.052 | -0.033 | 0.019 | 0.049 | 0.029 | 0.007 | 0.046 | 0.081 | -0.089
DIP2A (UniProt Q14689) | -0.005 | -0.019 | 0.005 | -0.07 | -0.04 | 0.01 | 0.043 | -0.053 | 0.02 | 0.002 | -0.056 | 0.007 | -0.356 | 0.017 | 0.002 | 0.031 | 0.043 | 0.1 | -0.016 | 0.004
DBR1 (UniProt Q9UK59) | -0.001 | 0.02 | -0.023 | 0.05 | 0.06 | -0.009 | 0.021 | -0.067 | 0.03 | -0.002 | 0.002 | -0.017 | -0.002 | 0.052 | -0.023 | -0.215 (active) | 0.014 | -0.012 | -0.004 | -0.072
CTSL (UniProt P07711) | -0.261 | -0.046 | 0.041 | 0.103 | 0.14 | 0.004 | 0.013 | 0.045 | 0.145 | -0.006 | 0.082 | -0.045 | -0.123 | 0.039 | -0.074 | -0.053 | -0.018 | 0.027 | -0.079 | -0.011
EIF4G1 isoform 8 (UniProt Q04637) | -0.002 | 0.046 | -0.223 | -0.11 | -0.157 | -0.17 | -0.155 | -0.117 | -0.083 | -0.071 | -0.104 | -0.273 | -0.154 | -0.106 | 0.185 | 0.116 | 0.058 | -0.045 | 0.194 | -0.269
CTSA (UniProt P10619) | -0.595 (active) | -0.04 | 0.052 | 0.015 | 0.112 | -0.001 | 0.019 | 0.005 | 0.16 | 0.007 | 0.031 | 0.092 | -0.067 | -0.013 | 0.001 | -0.03 | -0.005 | 0.044 | -0.023 | 0.134
DPP8 (UniProt Q6V1X1) | -0.054 | -0.035 | 0.027 | -0.019 | 0.014 | -0.001 | 0.048 | 0.054 | 0.065 | 0.036 | -0.243 | -0.126 | -0.04 | -0.079 | -0.124 | -0.021 | -0.325 (active) | 0.063 | -0.114 | 0.219
ETNK1 (UniProt Q9HBU6) | -0.042 | 0.037 | -0.043 | 0.08 | -0.07 | 0.06 | 0.026 | 0.008 | -0.183 | 0.036 | 0.25 (active) | 0.011 | -0.144 | -0.057 | 0.089 | -0.01 | 0.019 | 0.041 | 0.208 | -0.084
EFL1 (UniProt Q7Z2Z2) | -0.043 | -0.014 | -0.147 | -0.052 | -0.077 | 0.003 | 0.021 | 0.028 | -0.026 | -0.109 | 0.001 | -0.023 | -0.106 | -0.026 | 0.025 | 0.071 | 0.047 | 0.017 | -0.025 | -0.023
FAM114A2 (UniProt Q9NRY5) | -0.094 | 0.025 | -0.035 | -0.032 | -0.083 | 0.004 | 0.001 | 0.019 | -0.002 | 0.055 | 0.023 | -0.089 | -0.151 | -0.062 | 0.051 | 0.034 | 0.05 | 0.02 | -0.016 | -0.013

From the supplement of paper PMC10849652
